In PubChem BioAssay AID686979 (National Center for Advancing Translational Sciences (NCATS), 2013):
About 50,000 (12%) of roughly 420,000 compounds were called active. Roughly 26% stayed inconclusive and do not appear here. Calls come from the whole dose curve; as a rule, active = well fitted inhibition curve with a large enough effect; inconclusive = small, poorly fitted or top-dose-only effect; inactive = flat fitted curve, though single readings scatter. The entries come from a sample that favours actives as a whole. Entries that show only a call come without a potency.

Assay: qHTS for Inhibitors of human tyrosyl-DNA phosphodiesterase 1 (TDP1): qHTS in cells in presence of CPT; note: nearly all actives have a fitted effect of over 55% in size
Settings: chicken DT40 Tdp1-/-;hTDP1 cells + 20 nM CPT, ATP luminescence, 48 h; series mostly up to 46.2 µM
In short: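 Chicken DT40 Tdp1-/- cells stably complemented with human TDP1 were seeded at 400 cells/well in medium containing 20 nM camptothecin, exposed to pin-transferred compounds, and grown at 37 °C for at least 48 hr. Viability was read as ATP luminescence.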
Potency is the fitted concentration of half-maximal effect.

Structure (SMILES)	Potency
O=C(NCCO)C(=O)NCC(c1ccc2c(c1)OCO2)N1CCN(c2ccc(F)cc2)CC1 (centres undefined)	inactive
CO[C@@H]1[C@@H](OC(N)=O)[C@@H](O)C(Oc2ccc3c(O)c(NC(=O)c4ccc(O)c(CC=C(C)C)c4)c(=O)oc3c2C)OC1(C)C (some centres undefined)	inactive
COc1ccc(-c2cc(C(F)(F)F)nc(SCC(=O)Nc3ccc4c(c3)OCO4)n2)cc1OC	inactive
CC1CCN(C(=O)COC(=O)c2cc(S(=O)(=O)N3CCOCC3)ccc2Cl)CC1	inactive
Cc1nc(Nc2ccc(S(=O)(=O)N3CCCC3)cc2)c2nnn(Cc3ccccc3)c2n1	inactive
Cc1cc(NC(=O)CN2C(=O)NC(C)(CCc3ccccc3)C2=O)no1 (centres undefined)	inactive
Cc1cc(NC(=O)CSc2nnc(-c3ccco3)n2N)no1	inactive
Cc1cc(C)c(S(=O)(=O)N2CCC(C(=O)OCc3c(C)noc3C)CC2)c(C)c1	inactive
COc1ccc(C2C(C(C)=O)=C(O)C(=O)N2CCc2c[nH]c3ccccc23)cc1 (centres undefined)	inactive
Nn1cnnc1N/N=C/c1cc([N+](=O)[O-])c(Cl)cc1Cl	inactive
Cc1c(C(=O)NCCCc2ccccc2)cccc1[N+](=O)[O-]	inactive
COc1ccc(C(CCNCc2ccccc2F)c2ccc(F)cc2)cc1 (centres undefined)	16.4 µM (active)
COc1ccc(NC(=O)CSc2nccn2Cc2ccc3c(c2)OCO3)cc1	inactive
Cc1cccc(C(=O)OC(C)C(=O)NC2CCCc3ccccc32)c1O (centres undefined)	inactive
Cc1ccnc(NC(=O)C2CCN(S(=O)(=O)c3c(C)c(C)cc(C)c3C)CC2)c1	inactive
COc1cccc(-c2nc(S(=O)(=O)c3ccc(C)cc3)c(NCc3ccccc3)o2)c1	16.4 µM (active)
O=C(C(=O)N1CCN(c2ccccc2)CC1)c1ccc2c(c1)OCO2	inactive
CC(C)N(Cc1ccccc1)C(=S)Nc1ccc(OC(F)F)cc1	inactive
CN(C(=O)c1ccccc1)c1nccnc1C#N	inactive
CC(CO)N1CCS(=O)(=O)CC1 (centres undefined)	inactive
COc1ccc2ccccc2c1/C=N/NC(=O)c1cc(C)[nH]n1	8.2 µM (active)
Cc1c(C(=O)NCCN2C(=O)S/C(=C\c3cccs3)C2=O)cccc1[N+](=O)[O-]	inactive
CC1CCCCC1NC(=O)COC(=O)Cc1ccc(Br)cc1 (centres undefined)	inactive
CC1CCN(c2nc3c(c(=O)[nH]c(=O)n3C)n2CCCc2ccccc2)CC1	16.4 µM (active)
CCCCCc1ccc(-c2cn(Cc3ccc4ccccc4c3)nn2)cc1	inactive
Cc1cc(C(=O)COC(=O)CNC(=O)c2ccc(F)cc2)c(C)n1Cc1ccco1	inactive

Structure (SMILES)	Potency
CC(C)(C)c1ccc(C(CC(=O)O)NS(=O)(=O)Cc2ccccc2)cc1 (centres undefined)	inactive
COc1ccc(Cl)cc1C=CC=Nc1ccc(S(N)(=O)=O)cc1	18.4 µM (active)
COc1cc2nc(C#Cc3nc4cc(OC)c(OC)cc4[nH]3)[nH]c2cc1OC	inactive
CCOC(=O)C1CCCN(C(=O)c2ccc(C)c(F)c2)CC1 (centres undefined)	inactive
COc1ccc2c(c1)C(=O)Nc1cc(Cl)ccc1N2	inactive
CCC(C)N1C(=S)SC(C)(C)C1N(O)C(=O)NC1CCCCC1 (centres undefined)	inactive
O=C(O)c1ccc2c(c1)N(Cc1ccc(F)cc1)C(=O)c1ccccc1S2=O (centres undefined)	11.6 µM (active)
CCNc1nc(NC(C)C)nc(OCCOC(=O)c2ccccc2)n1	inactive
CCOC(=O)N1CCN(C(=O)c2ccccc2N(Cc2ccccc2)S(=O)(=O)c2ccc(OC)cc2)CC1	2.91 µM (active)
Cc1cccc(-n2ncc(C(=O)N3CCc4ccccc4C3)c2C2CCN(C(=O)OC(C)(C)C)CC2)c1	inactive
COc1cc(C2C3C(=O)N(c4ccccc4)C(=O)C3ON2c2ccccc2)ccc1O (centres undefined)	inactive
COc1ccccc1N(CC(=O)NC1CCCC1)C(=O)C1(C)CC(=O)N=C2C=CC(C)=CN21 (centres undefined)	inactive
O=C(Cc1ccc(Br)cc1)NCCc1ccccc1	inactive
Cn1c(=O)n(C)c2cc(C(=O)Nc3ccc(Br)cc3)ccc21	inactive
c1ccc(-c2c[nH]c(-c3ccccc3)c2)cc1	inactive
Cc1ccc(NC(=O)Nc2sc3nc4n(c(=O)c3c2C)CCC(C)CC4)c(Cl)c1 (centres undefined)	11.6 µM (active)
OCCCNc1nccc(-c2cc(Nc3cccc(Cl)c3)ncn2)n1	1.16 µM (active)
COc1cc(OC)cc(C2=Cc3ccccc3C(CC(=O)c3ccco3)N2c2ccc(-c3cnc(OC)nc3)cc2)c1 (centres undefined)	inactive
CC(C)Oc1ccc(C(CC(=O)N2CCOCC2)C(C)C)cc1 (centres undefined)	inactive
COc1ccc(CC(=O)N[C@@H]2c3cc(OC)c(OC)cc3C[C@H]2OCc2ccccc2)cc1	inactive
NC(=O)Cc1nc2scc(-c3ccc(Cl)cc3)c2c(=O)[nH]1	inactive
COc1ccc(/C=C/C(=O)NC(=S)N2CCCC(C(N)=O)C2)cc1 (centres undefined)	inactive
CCOc1ccccc1CNC(=O)C1CCCN(S(=O)(=O)c2ccc3c(ccn3C)c2)C1 (centres undefined)	14.6 µM (active)
Cc1cc(C)n(-c2ccc3nncn3n2)n1	inactive
O=C(Nc1ccccc1Cl)/C(Cl)=C(\Cl)S(=O)c1ccccc1 (centres undefined)	0.164 µM (active)
O=[N+]([O-])c1ccc(N2CCNCC2)cc1NCc1cccnc1	inactive

Structure (SMILES)	Potency
N#CCCN(C(=S)Nc1ccc(Cl)c(Cl)c1)C1CCCCC1	inactive
CCOCCCNC(=S)Nc1ccc2nc(N3CCN(CC)CC3)cc(C)c2c1	inactive
COc1cc(/C=N/NC(=O)CCc2n[nH]c(=O)[nH]c2=O)ccc1O	inactive
O=C(CN1CCOC1=O)N1CCCC(Nc2ccc(F)c(F)c2)C1 (centres undefined)	inactive
COc1ccc(C(=O)NCC(c2ccc(N(C)C)cc2)N2CCc3ccccc32)c(OC)c1 (centres undefined)	18.4 µM (active)
COc1cccc(C(=O)NNC(=O)/C=C/c2ccccc2)c1	inactive
Cc1nc(C(F)(F)F)ccc1C(=O)N1CCC1(C)C(=O)NS(=O)(=O)c1ccccc1Cl (centres undefined)	inactive
COc1cc(C(C(=O)NC2CCCC2)N(C(=O)c2ccco2)c2ccccc2C(C)=O)cc(OC)c1OC (centres undefined)	inactive
COCCOC1CCN(C(=O)c2ccc(OC)c(OC3CCN(C(C)C)CC3)c2)CC1	inactive
CCOc1cc(S(=O)(=O)NCc2ccc3c(c2)OCO3)ccc1F	inactive
CSc1ccc(S(=O)(=O)NCC(=O)OCC(=O)NC2(C#N)CCCCC2)cc1[N+](=O)[O-]	inactive
Fc1ccccc1N=C1Nc2cccc3cccc1c23	inactive
CCOC(=O)C1=C(CNC2CCCCC2)NC(=O)NC1c1cc(C)ccc1C (centres undefined)	25.9 µM (active)
CCN(CC)CCNS(=O)(=O)c1ccc(/C=C/C(=O)O)cc1	inactive
COc1ccc(CCNC(=O)CS(=O)(=O)Cc2nc(-c3ccc(C)cc3)oc2C)cc1OC	inactive
COc1ccccc1NC(=O)c1cc(N2C(=O)C3C4CCC(C4)C3C2=O)ccc1Cl (centres undefined)	inactive
COc1ccccc1CNc1ncncc1-c1cccc(NS(C)(=O)=O)c1	inactive
CCn1c(SCC(=O)NCC2CCCO2)nc2ccccc21 (centres undefined)	inactive
COc1ccccc1NC(=O)C1CCN(C(=O)c2ccc(C(C)(C)C)cc2)CC1	23.1 µM (active)
CCCC(=O)NC(C)C(c1cccs1)N1CCN(c2ccccc2)CC1 (centres undefined)	inactive
CSC1=NC2(C)CCCCC2C12C=CC(=O)C=C2 (centres undefined)	inactive
CCCn1nc(NC(=O)C(C)C)c2cc3cc(OC)ccc3nc21	29.1 µM (active)
Cc1ccc(N2CCN(c3ccc([N+](=O)[O-])cn3)CC2)c(C)c1	inactive
CC1CN(C(=S)Nc2cccc(F)c2)CC(C)O1 (centres undefined)	inactive
O=C(O)C1=C(C(=O)O)C2CCC1C2	inactive
Cc1ccc2[nH]c(=O)c(CN(C)S(=O)(=O)c3cccc4nonc34)cc2c1	inactive

Structure (SMILES)	Potency
O=C(NCCCNc1ccc([N+](=O)[O-])cc1Cl)c1ccccc1F	inactive
COc1ccc(CCC(=O)c2ccc(OC)cc2)cc1	inactive
O=C(O)CCn1cc(/C=C/C(=O)c2ccc(Cl)cc2)c(-c2cccc(Br)c2)n1	20.6 µM (active)
CCN(CC(=O)Nc1cc(Cl)ccc1C)C(=O)CSCc1ccc(C)cc1	1.3 µM (active)
CC1CCCN(Cc2nc3c(c(=O)n(C)c(=O)n3C)n2CC(=O)c2ccccc2)C1 (centres undefined)	23.1 µM (active)
CC(C)c1cc(Cn2c3ccccc3c(=O)n2C(C)Cn2cc(C3CC3)nn2)on1 (centres undefined)	inactive
CC(CC(=O)O)C(=O)c1ccc(Cl)c([N+](=O)[O-])c1 (centres undefined)	inactive
CCOc1cc2[nH]c(=O)n(Cc3ccc(C(=O)NCCN(CC)CC)cc3)c(=O)c2cc1OCC	inactive
CC(C)[C@@H]1NC(=O)[C@H](Cc2ccccc2)NC(=O)[C@@H](CC(=O)O)NC(=O)CNC(=O)[C@H](CCCNC(=N)N)NC1=O	inactive
O=C(c1ccc(CSc2ccccc2)cc1)N1CCCCCC1	inactive
CC(OC(=O)CCC(=O)c1ccccc1)C(=O)Nc1ccc(F)cc1 (centres undefined)	inactive
Cc1ccnc2nc(C(=O)OCC(=O)N(CC(C)C)CC(C)C)nn12	inactive
Cc1nn(-c2ccccn2)c2c1C(c1ccncc1)C1=C(CC(C)(C)CC1=O)N2 (centres undefined)	29.1 µM (active)
C/C=C/C(=O)OCc1csc(CC(=O)Nc2ccccc2C)n1	inactive
CCOc1ccccc1CNS(=O)(=O)c1cc(-c2cc(C)no2)ccc1C	inactive
COC(=O)c1ccc(NCc2cc(O)ccc2O)cc1	4.61 µM (active)
COC(=O)C1[C@H]2SC(C)(C)C(C(=O)OC)N2C(=O)N1Cc1nc2ccccc2s1 (some centres undefined)	inactive
CCOC(=O)c1c(S(=O)(=O)NCC(=O)Nc2ccc(C)cc2)c(C)n(C)c1C	inactive
O=Cc1c(NCCc2cccc(F)c2)c2ccccc2[nH]c1=O	inactive
O=C1CC(C(=O)O)NC(=S)N1 (centres undefined)	inactive
COCCN1C(=O)C(=O)/C(=C(/O)c2ccc(S(=O)(=O)N3CCCCC3)cc2)C1c1ccc(OC)c(OC)c1 (centres undefined)	inactive
Cc1nc(-c2ccc(F)cc2)c(CC(=O)Nc2cccc(S(=O)(=O)N3CCOCC3)c2)s1	inactive
CC(=O)c1cccc(-n2nnnc2SCC(=O)NNC(=O)C2CCCCC2)c1	inactive
CC1CC(NC(=O)/C(C#N)=C/c2ccc[nH]2)CC(C)(C)C1 (centres undefined)	0.0184 µM (active)
COc1ccc(S(=O)(=O)NC(C)c2ccccc2)cc1C(=O)N1CCCCC1 (centres undefined)	inactive
CCC(=O)NCc1cc(-c2nn(C)c(=O)c3ccccc23)ccc1OC	inactive
